# PubChem BioAssay (EPA / NIEHS)
# Several values for one entry are separate records, joined by “and”; a condition that tells them apart may be missing. Equal entries are not always repeated. Activity calls are given as the source filed them. The calls were made as follows: active = hit-call score of the fitted dose curve at least 0.9, where 1 is the maximum; inactive = score below 0.9.
# Read-out: Human Leukocyte Antigen - DR isotype (HLADR), HLA-DRA (gene 3122)
# Test: BSK_3C_HLADR: BioMAP Diversity Plus: 3C Assay for Human Leukocyte Antigen - DR isotype (HLADR) Biomarker Activity (AID 2283019)
# Conditions: primary human endothelial cells (HUVEC); actives raise or lower the signal
# Procedure: BSK_3C is a cell-based, multiplexed-readout assay that uses umbilical vein endothelium, a human vascular primary cell, with measurements taken at 24 hours after chemical dosing in a 96-well plate.BSK_3C_HLADR is an assay component measured in the BSK_3C assay. It measures HLA-DR antibody related to regulation of gene expression using ELISA technology.Data from the assay component BSK_3C_HLADR was analyzed into 1 assay endpoint. This assay endpoint, BSK_3C_HLADR, was analyzed with bidirectional fitting relative to DMSO as the negative control and baseline of activity. Using a type of binding reporter, gain or loss-of-signal activity can be used to understand changes in the signaling as they relate to the gene HLA-DRA. Furthermore, this assay endpoint can be referred to as a primary readout, because this assay has produced multiple assay endpoints where this one serves a signaling function. To generalize the intended target to other relatable targets, this assay endpoint is annotated to the cell adhesion molecules intended target family, where the subfamily is MHC Class II.
# The levels of cell surface (or secreted, indicated by the prefix "s") biomarker endpoints were measured by ELISA. Overt cytotoxicity to cells in confluent adherent cultures (all systems other than the BT system) was assessed by measuring total protein levels using sulforhodamine B (SRB) staining in parallel cultures at the time of biomarker measurements, indicated as SRB endpoints. For proliferation assays for adherent cell types, individual cell types are cultured at sub-confluence and relative cell numbers quantified by SRB staining at time points optimized for each system (48 h: 3C and CASM3C systems; 72 h: BT and HDF3CGF systems; 96 h: SAg system). SRB was performed by staining cells with 0.1% SRB after fixation with 10% TCA and reading wells at 560 nm.Viability and proliferation of PBMC (T cells) was quantified by Alamar Blue reduction for the SAg and BT systems. For PBMC viability (referred to as PBMC Cytotoxicity within the assay endpoint names), cells were plated (75,000/well in a 96-well plate) and then chemical samples added for 1 h before addition of activators, SEB and TSST-1 (20 ng/mL final concentration each). Cells were incubated for 90 h. Then, Alamar Blue (20 uL/well) (Invitrogen, Cat DAL1100) was added for 6 h, and the plates were read with a fluorescence microplate reader at 546/580 nm (excitation/emission). For PBMC proliferation, cells were plated and activated as above but incubated for only 16 h prior to addition of Alamar Blue. Plates were read after 6 h.
SMILES,outcome,AC50
CCOP(=S)(OCC)SCCSCC,inactive,–
O=[N+]([O-])c1cc(C(F)(F)F)c(Cl)c([N+](=O)[O-])c1Nc1ncc(C(F)(F)F)cc1Cl,–,919 nM (active) and 1.74 µM (active)
Cc1cc(C2CC2)nc(Nc2ccccc2)n1,–,15.2 µM (active)
CC(C)N(C(=O)SCC(Cl)=C(Cl)Cl)C(C)C,–,32.9 µM (active)
CCOC(=O)CC(SP(=O)(OC)OC)C(=O)OCC (stereo not given),inactive,–
CCCCN(CC)c1c([N+](=O)[O-])cc(C(F)(F)F)cc1[N+](=O)[O-],–,20 µM (active)
CCCCSP(=O)(SCCCC)SCCCC,–,27.7 µM (active)
CCOP(=S)(OCC)Oc1ccc2c(C)c(Cl)c(=O)oc2c1,inactive,–
CC(COc1ccc(Oc2ccccc2)cc1)Oc1ccccn1 (stereo not given),–,21 µM (active)
CCOP(=O)(OCC)Oc1cc(C)nc(C(C)C)n1,–,20 µM (active)
CN1COCN(Cc2cnc(Cl)s2)C1=N[N+](=O)[O-],inactive,–
Cc1ccn2nc(S(=O)(=O)Nc3c(F)cccc3F)nc2n1,inactive,–
CC(C)[C@H](C(=O)O[C@H](C#N)c1cccc(Oc2ccccc2)c1)c1ccc(Cl)cc1,–,12.9 µM (active)
Nc1nc(N)nc(NC2CC2)n1,inactive,–
COc1ccc(C(=CC(=O)N2CCOCC2)c2ccc(Cl)cc2)cc1OC,–,13.9 µM (active)
CCCOCC(=Nc1ccc(Cl)cc1C(F)(F)F)n1ccnc1,–,26.8 µM (active)
CCC(=O)Nc1ccc(Cl)c(Cl)c1,–,6.03 µM (active)
CN(C)NC(=O)CCC(=O)O,inactive,–
C[Si](Cn1cncn1)(c1ccc(F)cc1)c1ccc(F)cc1,inactive,–
CC(Oc1cccc(Cl)c1)C(=O)O (stereo not given),inactive,–

SMILES,outcome,AC50
CCOP(=S)(Oc1cnc(C(C)(C)C)nc1)OC(C)C (stereo not given),–,31.3 µM (active)
CCC(CC)Nc1c([N+](=O)[O-])cc(C)c(C)c1[N+](=O)[O-],–,36.2 µM (active)
Nc1c(Cl)cc([N+](=O)[O-])cc1Cl,–,28.8 µM (active)
CCOP(=O)(NC(C)C)Oc1ccc(SC)c(C)c1 (stereo not given),inactive,–
COc1cccc(C(=O)NN(C(=O)c2cc(C)cc(C)c2)C(C)(C)C)c1C,inactive,–
CC(C1CC1)C(O)(Cn1cncn1)c1ccc(Cl)cc1 (stereo not given),inactive,–
CCCCOC(=O)c1ccccc1C(=O)O,inactive,–
C=C(C)[C@H]1Cc2c(ccc3c2O[C@@H]2COc4cc(OC)c(OC)cc4[C@@H]2C3=O)O1,–,3.82 µM (active)
CCCSP(=O)(OCC)Oc1ccc(Br)cc1Cl (stereo not given),inactive,–
CCC(=NOC/C=C/Cl)C1=C(O)CC(C2CCOCC2)CC1=O (stereo not given),inactive,–
C[N+]1(C)CCCCC1,inactive,–
CNC(=O)ON=C(C)SC,inactive,–
CC1=NNC(=O)N(/N=C/c2cccnc2)C1,inactive,–
CCOP(=S)(OCC)OC(Cl)C(Cl)(Cl)Cl (stereo not given),–,12.2 µM (active)
COP(=O)(NC(C)=O)SC (stereo not given),inactive,–
CC[C@H](C)[C@H]1O[C@]2(C=C[C@@H]1C)C[C@@H]1C[C@@H](C/C=C(\C)[C@@H](O[C@H]3C[C@H](OC)[C@@H](O[C@H]4C[C@H](OC)[C@@H](NC)[C@H](C)O4)[C@H](C)O3)[C@@H](C)/C=C/C=C3\CO[C@@H]4[C@H](O)C(C)=C[C@@H](C(=O)O1)[C@]34O)O2,–,3.38 µM (active)
CON=C(C(=O)OC)c1ccccc1CON=C(C)c1cccc(C(F)(F)F)c1,–,2.82 µM (active)
CNC(=O)Oc1cccc2c1OC(C)(C)O2,–,28.6 µM (active)
CSC1=N[C@@](C)(c2ccccc2)C(=O)N1Nc1ccccc1,–,5.87 µM (active)
CCCSP(=O)(OCC)SCCC,inactive,–
